# From PubChem BioAssay AID651724 (National Center for Advancing Translational Sciences (NCATS), 2012)
# Screen size: about 340,000 compounds; about 1,700 (0.5%) were called active. Not shown: some 2% with an inconclusive outcome. Rule as the data show it: active = activity change below about -65%; inconclusive = mostly about -30% to -63%; inactive = weaker than that. The full list was thinned out, with actives kept by preference.
# System: CtBP / adenovirus E1A interaction (AlphaScreen)
# Assay: qHTS Assay for Inhibitors of the CtBP/E1A Interaction
# Conditions: AlphaScreen GST-E1A/His-CtBP binding, 1536-well; stronger effect = lower value
# Summary of the method: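 In 5 uL wells, 23 nL compound meets equimolar GST-E1A and His-CtBP (5X stock 125 nM each) for 2 h, 37 °C. Beads (5X, 50 ug/mL) then 1 h, 37 °C, dark.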
# % is scaled to controls: 0 for no effect and ±100 for the full control effect.
row,Compound,activity change
1,Cc1ccc(S(=O)(=O)N2CCC(N3CCCCCC3)CC2)cc1,-10.9% (inactive)
2,C#CCN(C[C@@H]1[C@@H](OC(=O)NC2CC2)[C@@H](OC(=O)NC2CC2)Cn2c(=O)ccc(=O)n21)S(=O)(=O)c1ccc(C)cc1,3.71% (inactive)
3,C[C@@H]1CN([C@@H](C)CO)C(=O)c2cc(Br)cnc2O[C@H]1CN(C)Cc1ccc(-c2ccccc2)cc1,-2.2% (inactive)
4,COc1cncc(-c2cnc3sc(NCCc4ccccn4)nn23)c1,-68.3% (active)
5,O=C(OCC(=O)N1CCCCCC1)c1cnc(Cl)c(Cl)c1,-78.7% (active)
6,O=C1[C@H]2[C@@H](c3ccc(C(F)(F)F)cc3)N[C@]3(CCCN(Cc4ccc(Cl)cc4)C3=O)[C@H]2C(=O)N1Cc1ccccc1,5.38% (inactive)
7,Cc1ccc(NC(=O)/C(=C/c2ccc([N+](=O)[O-])cc2)NC(=O)c2ccccc2)cc1,4.11% (inactive)
8,CNC(=O)C1CN(C(=O)c2cccc(S(=O)(=O)N3CCc4ccccc43)c2)c2ccccc2O1 (configuration not stated),-7.74% (inactive)
9,COc1cccc(-c2cc3nc(NCCOc4ccccc4Cl)n(C)c(=O)c3s2)c1,3.25% (inactive)
10,Cc1[nH]c2ccccc2c1C(=O)c1cc([C@H](NC(=O)OC(C)(C)C)C(C)C)sc1N,-23.1% (inactive)
11,CCOC(=O)c1ccc(Nc2cc3ccccc3c(=O)[nH]2)cc1,2.43% (inactive)
12,CCN(CC)C(=O)C1=C(C)N(Cc2ccc(F)cc2)C(=O)C(CC(=O)NCc2cccc3ccccc23)C1 (configuration not stated),-2.72% (inactive)
13,Cc1cc(Nc2ccc(C(=O)N3CCCCC3)cc2)c2cccc(C)c2n1,1.83% (inactive)
14,O=c1ccc2c(-c3ccccc3S(=O)(=O)O)c3ccc(O)c(O)c3oc-2c1O,-78.5% (active)
15,Oc1c(CN2CCN(c3ccc(F)cc3)CC2)cc(Cl)c2cccnc12,-85.8% (active)
16,O=C(NCc1ccco1)c1cccn2c(=O)c3c4c(sc3nc12)CCCC4,-12.2% (inactive)
17,Cc1noc(C)c1-c1ccc(C(=O)NCc2ccncc2)c2occc12,-17.7% (inactive)
18,CCc1cc(=O)oc2c(C)c(OCC(=O)NCCN3CCOCC3)ccc12,-6.07% (inactive)
19,Cc1cc([N+](=O)[O-])c(NC2CCCCC2)c([N+](=O)[O-])c1,-67.5% (active)
20,Cc1nnc(N/N=C/C2CC=CCC2)[nH]c1=O (configuration not stated),-19.9% (inactive)
21,CCOc1ccc(-n2c(O)c(/C=N/Nc3nc(C)cc(C)n3)c3ccccc3c2=O)cc1,-6.77% (inactive)
22,O=S(=O)(c1cccc(C(F)(F)F)c1)N1c2ccccc2-n2cccc2C1c1cccnc1 (configuration not stated),1.4% (inactive)

row,Compound,activity change
1,COc1ccc(NC(=O)CCNC(=O)Cn2cnc3sc4c(c3c2=O)CCCC4)cc1OC,0.477% (inactive)
2,NC(=S)NN=Cc1ccc(OC(=O)COc2cc(Cl)c(Cl)cc2Cl)cn1,-89.3% (active)
3,COCOCCn1cc(CN2CCS(=O)(=O)N(Cc3ccc(-c4ccc(OC)cc4)cc3)C(CC(C)C)C2=O)nn1 (configuration not stated),-1.08% (inactive)
4,COc1ccc(C(=O)Nc2c(N)nc(SCC(=O)Nc3ccc(C(C)=O)cc3)[nH]c2=O)cc1,-2.12% (inactive)
5,COC(=O)[C@@]12C[C@@H](CC(=O)NCCCCc3ccccc3)C(=O)N(Cc3ccccc3)C1=CCC(C)(C)C2,-0.75% (inactive)
6,COCCNC(=O)CSc1nc(N)c(NC(=O)c2ccco2)c(=O)[nH]1,12.4% (inactive)
7,Cc1ccc(S(=O)(=O)NC2CCCCCC2)cc1,10.7% (inactive)
8,Fc1cccc(Cc2c(-c3ccc(Cl)cc3)nc3ccc(Cl)cn23)c1,0% (inactive)
9,COc1ccc(C(=O)NCC(=O)N/N=C/c2cccnc2)cc1,11.7% (inactive)
10,O=C1c2cccc3cccc(c23)C(=O)N1CCCCCc1n[nH]c(=S)o1,-82.2% (active)
11,CSc1ccc(CN2CCC2(C)C(=O)NCc2ccccc2Br)cc1 (configuration not stated),-8.98% (inactive)
12,CCC(CC)C(C(=O)NC1CCCC1)N1CCN(c2cc(C)nc3ccccc23)CC1 (configuration not stated),3.39% (inactive)
13,O=S(=O)(NCCOc1cccc2cccnc12)c1ccc(F)cc1,6.61% (inactive)
14,O=C(NCCc1ccco1)c1nn(Cc2ccccc2)c(=O)c2ccccc12,-2.1% (inactive)
15,COc1ccc(CC(=O)Nc2ccccc2NC(=O)c2ccco2)cc1OC,5.07% (inactive)
16,C/C(=N\NC(=O)c1ccoc1C)c1ccccc1O,-25.9% (inactive)
17,CCCCCc1c(-c2cccc(Br)c2)ncn1CCc1ccccc1OC,-0.685% (inactive)
18,CCCCCCCCN1C(=O)[C@H](CC(=O)NCc2cccc3ccccc23)C[C@@]2(C(=O)OC)CCCCC=C12,-7.91% (inactive)
19,CCCCC(=O)NC(c1ccc(OC)c(OC)c1)c1ccc2cccnc2c1O (configuration not stated),-94.2% (active)
20,COc1ccc(C(C)(C)C)cc1NC(=O)CN(C)C1=NS(=O)(=O)c2ccccc21,2.94% (inactive)
21,COc1ccc(NC(=O)CCC(=O)Nc2cc(OC)c(NC(=O)c3ccco3)cc2OC)c(OC)c1,-87.4% (active)
22,COc1ccc(/C=N/N(C)C2=NS(=O)(=O)c3ccccc32)cc1OC,-89.3% (active)

row,Compound,activity change
1,O=C(CSc1nnc(-c2ccncc2)o1)Nc1cccc(Cl)c1,6.8% (inactive)
2,O=C(Nc1ccc2c(c1)OCCO2)C(C1CC1)N1CCC(Cc2ccccc2)CC1 (configuration not stated),-10.3% (inactive)
3,CC1CCN(C(=O)CSc2nnc(-c3ccco3)n2N)CC1,1.76% (inactive)
4,Cc1cccc(C)c1Cn1c(C)c(C(=O)NCc2cccc(Cl)c2)sc1=O,-20% (inactive)
5,CC(C)Oc1ccc(CN2CCC2(C)C(=O)NCc2ccc(C(F)(F)F)cc2)cc1 (configuration not stated),0.872% (inactive)
6,CCCCOCCCNC(=O)C[C@@H]1C[C@@]2(C(=O)OC)CCCCC=C2N(CCC2=CCCCC2)C1=O,-1.56% (inactive)
7,O=C(/C=C/c1ccccc1)Oc1coc(CSc2ncccn2)cc1=O,-92.2% (active)
8,Cc1nnc(N/N=C/c2ccccn2)[nH]c1=O,-90.3% (active)
9,Cc1ccccc1S(=O)(=O)NC(=O)C1(C)CCN1C(=O)C1(c2ccc(Cl)cc2)CC1 (configuration not stated),9.59% (inactive)
10,COc1ccc(NC(=O)C2Cc3c(-c4ccc(Cl)cc4)ccnc3O2)cc1 (configuration not stated),1.32% (inactive)
11,CC(=O)Nc1cc(-c2ccc(N3CCN(C)CC3)cc2)cn2c(-c3ccc(F)cc3)cnc12,-22% (inactive)
12,Cc1ccc(C(=O)Nc2ccc3c(c2)OCO3)cc1S(=O)(=O)N1CCCCC1,-66.6% (active)
13,Cc1ccccc1C#CC1=CC(=O)CC(C)(C)C1,5.53% (inactive)
14,O=C(COc1ccc(Cl)cc1Cl)N/N=C/c1ccccn1,-13% (inactive)
15,Cc1ccc(OCCOCCOc2ccc(Br)cc2/C=N\NC(=O)c2ccncc2)cc1,-10.2% (inactive)
16,COc1ccc(CCNS(=O)(=O)c2cccc3cccnc23)cc1OC,-9.76% (inactive)
17,COC(=O)[C@]12CCCCC=C1N(CCC1=CCCCC1)C(=O)[C@H](CC(=O)N1CCSCC1)C2,-7.56% (inactive)
18,COc1ccc(NC(=O)CCCNC(=O)Cn2cnc3sc4c(c3c2=O)CCCC4)cc1OC,20.4% (inactive)
19,O=[N+]([O-])c1ccc2nc(-c3ccccn3)[nH]c2c1,-90.6% (active)
20,Cc1cc(NC(=O)CSc2ncc(C(F)(F)F)cc2Cl)no1,-2.36% (inactive)
21,OC(c1ccccc1)c1nc(/C=C/c2ccc(C(F)(F)F)cc2)cs1 (configuration not stated),7.85% (inactive)
22,Nc1nonc1-n1nnc(C(=O)N/N=C/c2ccccc2O)c1CN1CCCC1,-92.6% (active)

row,Compound,activity change
1,Oc1ccc(N=Nc2nccs2)c(O)c1,-92.5% (active)
2,O=C(Nc1ccccc1)Oc1cccc2cccnc12,-90.3% (active)
3,CCCCc1c(-c2ccc(Br)cc2)ncn1CCc1ccccc1OC,-11.3% (inactive)
4,COc1ccc(C(=O)N2CCCCC2c2cc(C(=O)Nc3ccc(F)c(Cl)c3)no2)cc1 (configuration not stated),-5.81% (inactive)
5,Cc1ccc(CN2CCN(c3ncccn3)CC2)c(C)c1,-0.239% (inactive)
6,O=C(CC(CC(=O)c1ccccc1)c1ccco1)c1ccccc1,4.89% (inactive)
7,Cc1ccc(C(=O)Oc2coc(CSc3nnc(NC(=O)c4cccs4)s3)cc2=O)cc1C,-16.7% (inactive)
8,Cc1ccc(S(=O)(=O)N2CCCCC2)cc1NC(=O)CCNC(=O)c1ccccc1Cl,2% (inactive)
9,Cc1cccc(C)c1NC(=S)N1CCCCCC1,3.43% (inactive)
10,O=C(Nc1ccc(C(=O)O)cc1)/C(=C/c1ccc([N+](=O)[O-])cc1)NC(=O)c1ccccc1,-2.48% (inactive)
11,CCOC(=O)[C@]12CCCC=C1N(CCC1=CCCCC1)C(=O)[C@H](CC(=O)N1CCN(C(=O)c3ccco3)CC1)C2,-6.31% (inactive)
12,O=C(NCc1ccc(F)cc1)c1cc(C2CCCCN2C(=O)c2cccs2)on1 (configuration not stated),4.5% (inactive)
13,COc1cccc(NC(=O)CN(C)C(=O)c2cc(Cl)nc3ccccc23)c1,-3.92% (inactive)
14,COc1ccc(C=C2CCC3C(CCCC34OCCO4)C2=O)cc1 (configuration not stated),-0.25% (inactive)
15,Cc1ccc(C(=O)O)cc1NC(=O)c1ccc(Cn2nc(C)c(Cl)c2C)o1,0% (inactive)
16,COC(=O)[C@@]12C[C@@H](CC(=O)N3CCC(c4ccccc4)CC3)C(=O)N(Cc3ccccc3)C1=CCC(C)(C)C2,0.365% (inactive)
17,OC[C@@H]1CN(Cc2ccc(-c3ccccc3)cc2)C[C@H](n2cnc3c(NC4CCCC4)ncnc32)O1,-10.7% (inactive)
18,O=[N+]([O-])c1ccccc1S(=O)(=O)Nc1cccc2cccnc12,-78.7% (active)
19,CC(C)C[C@@H](COCc1ccc(Cl)cc1)N1CCN(C(=O)c2ccc(Cl)cc2Cl)CCC1=O,0% (inactive)
20,CSCCC(c1nnnn1Cc1ccccc1)N1CCN(C/C=C/c2ccccc2)CC1 (configuration not stated),-18.4% (inactive)
21,CNC(=S)N1CCN(c2ccccn2)CC1,5.96% (inactive)
